For 98 molecules, activity, negative = inhibition and AC50 results are on record in PubChem BioAssay AID1851 (National Center for Advancing Translational Sciences (NCATS), 2009).

Several values for one entry are separate records, joined by “and”; a condition that tells them apart may be missing. Identical values can stand only once. Among all 16,000 compounds or so, about 5,800 (36%) were called active. Not shown: some 23% with an inconclusive outcome. Calls follow the shape of the dose curve; as a rule, active = well fitted curve in the direction sought with a large enough effect; inconclusive = small, poorly fitted or top-dose-only effect, or effect the other way; inactive = no such curve, though single readings can be large or run the other way. Some of the results follow. Some structures have more than one record in an assay (separate samples or runs), and their calls can disagree.
% is scaled to controls: 0 for no effect and ±100 for the full control effect.

The target of the assay is Cytochrome P450 2C19 (Homo sapiens) (UniProt P33261). The assay can be described thus: Cytochrome panel assay with activity outcomes. Particulars: recombinant CYP, pro-luciferin dealkylation, luminescence, p450-cyp2c19; series mostly up to 57.1 µM.
Cytochrome P450 2C19 (Homo sapiens), sequence (P33261 whole entry, looked up): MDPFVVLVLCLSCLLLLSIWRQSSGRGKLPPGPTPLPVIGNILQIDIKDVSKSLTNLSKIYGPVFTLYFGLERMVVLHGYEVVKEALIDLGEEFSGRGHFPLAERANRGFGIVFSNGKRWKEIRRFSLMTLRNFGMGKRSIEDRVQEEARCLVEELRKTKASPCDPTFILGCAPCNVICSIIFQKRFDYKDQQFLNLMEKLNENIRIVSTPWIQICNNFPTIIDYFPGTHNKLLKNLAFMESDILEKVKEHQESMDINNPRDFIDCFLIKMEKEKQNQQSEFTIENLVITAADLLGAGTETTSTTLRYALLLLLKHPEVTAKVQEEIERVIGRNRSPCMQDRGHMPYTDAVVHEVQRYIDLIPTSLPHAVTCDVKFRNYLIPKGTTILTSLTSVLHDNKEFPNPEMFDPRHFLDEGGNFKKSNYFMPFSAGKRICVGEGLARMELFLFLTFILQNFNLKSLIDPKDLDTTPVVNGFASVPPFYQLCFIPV
As to `CC(C)(C)NC[C@@H](O)c1ccc(O)c(CO)n1`, the activity, negative = inhibition was 27.5% [at 11.4 µM] (inactive). For orientation: AC50 means the concentration giving half of the maximal activity seen. `Cc1ccc(S(=O)(=O)N[C@H](C(=O)Oc2ccc3c(C(F)(F)F)cc(=O)oc3c2)c2ccccc2)cc1`: the AC50 is 20 µM (active). For the molecule `COCC(=O)N1CCC[C@@]2(CCN(Cc3nccs3)C2)C1`, the AC50 result was “inactive”. As to `CC(C)(C)NC(=O)Cn1cnc([N+](=O)[O-])n1`, the AC50 entry is “inactive”.

Consider `O=C(c1ccccc1)c1nn(-c2ccccc2)c(=O)cc1C(F)(F)F`, for which the AC50 was 1.58 µM (active).

Consider `C#CCCCO/N=C1/C[C@@H](O)[C@@H](O)[C@@H]2[C@@H]3C(=O)N(CC)C(=O)[C@H]3CC[C@@H]12`, for which the activity, negative = inhibition was -28.6% [at 11.4 µM] (inactive). Take `CCCCNc1nc(-c2ccccc2)c(C(=O)OCC)cc1C#N`: the concentration at half-maximal activity (AC50) is 17.8 µM (active). As for `O=C(Cc1ccccc1[N+](=O)[O-])NCCSCc1c(F)cccc1Cl`, the concentration at half-maximal activity (AC50) was 2.51 µM (active). Take `CCOC(=O)C(C)CC(C)C(=O)N1CCOCCN(C(=O)C(C)CC(C)C(=O)OCC)CCOCC1` (stereo not drawn): the concentration at half-maximal activity (AC50) is 10 µM (active).

Consider `O=C(NC(=S)NNC(=O)c1cccs1)c1ccco1`, for which the AC50 entry was “inactive”. With `Cc1nc2ncnn2c(C)c1CCC(=O)N1CCN(C(=O)c2ccco2)CC1`, the AC50 result was “inactive”. Turning to `ON(CCc1ccccn1)Cc1ccccc1`, the activity, negative = inhibition is -32.5% [at 11.4 µM] (inactive).

Take `COc1ccc(OC[C@@H](CO)OC)cc1`: the activity, negative = inhibition was 28.9% [at 11.4 µM] (inactive).

Regarding `CS(=O)(=O)Nc1cccc(-c2nc(Nc3ccncc3)c3ccccc3n2)c1`, the AC50 is 5.01 µM (active). The same measure, in the same setting: in the case of `Clc1cccc(N/N=C/c2ccc(N3CCOCC3)cc2)c1` it was 10 µM (active); in that of `O=C(Oc1ccc2ccccc2c1Br)N1CCCCCC1`, 1.78 µM (active). Same read-out and setting: in the case of `CN(C)c1ncc2nc(-c3cc(F)cc(F)c3)c(=O)n(C[C@H]3CCCO3)c2n1` it was “inactive”; in that of `C[C@H](NC[C@H](O)CP(=O)(O)CC1CCCCC1)c1ccc(Cl)c(Cl)c1`, “inactive”. In the case of `CC1=C/C(=C(/c2ccc(O)c(C)c2)c2ccccc2C(=O)O)C=CC1=O`, the concentration at half-maximal activity (AC50) was 0.00316 µM (active). Turning to `CCOC(=O)/C(C(N)=NCCCO)=C(/O)c1ccccc1`, the AC50 entry is “inactive”. The same measure, in the same setting: the entry for `CCCCc1nc(SCC(=O)Nc2ncccn2)n[nH]1` is “inactive”; for `Cc1ccc([C@@H](O)c2cnc(C)n2Cc2ccccc2)cc1` it is 1.26 µM (active). The same measure, in the same setting: the figure for `O=C1CS/C(=C\[N+](=O)[O-])N1c1ccc(OC(F)(F)F)cc1` is 3.98 µM (active); for `Cc1cc(C)c(S(=O)(=O)NNC(=O)C2CCN(Cc3ccccc3)CC2)c(C)c1` it is “inactive”. With `O=C1CCCN1c1ccc(S(=O)(=O)Oc2cccc(Cl)c2)cc1[N+](=O)[O-]`, the half-maximal activity concentration (AC50) was 0.501 µM (active). For the molecule `COc1ccc(OC)c(Nc2nc(-c3cccc([N+](=O)[O-])c3)nc3ccccc23)c1`, the AC50 entry is “inactive”. The same measure, in the same setting: the figure for `COC(=O)C1=C(NC(=O)c2cccc(OC)c2)CCS1` is 14.1 µM (active). On the same count and under the same terms, in the case of `CCOC(=O)c1cnc2ccc(C)cc2c1Sc1ccccc1C(=O)OC` it was 1.26 µM (active); in that of `CCN(CC)c1ccc2c(Cl)cc(=O)oc2c1`, 11.2 µM (active).

On to `c1c[nH]c(CN2CCOCC2)n1`, for which the activity, negative = inhibition is -4.4% [at 11.4 µM] (inactive). As to `CS(=O)(=O)c1nc(-c2ccccc2)cc(-c2ccccc2)c1C#N`, the AC50 is 0.794 µM (active). In the case of `COc1ccccc1-c1cc(NCc2cccc(C)c2)ncn1`, the AC50 is 3.98 µM (active). As to `COC(=O)C/C=C\[C@H](C)[C@@H](OC)c1ccccc1Br`, the activity, negative = inhibition is -6.61% [at 11.4 µM] (inactive). As for `Cc1ccc(C(=O)Nc2ccccc2Oc2ccccc2)cc1[N+](=O)[O-]`, the concentration at half-maximal activity (AC50) was 3.16 µM (active). On to `CCCC/C=C/C(NC(=O)c1ccc(-c2ccccc2)cc1)c1ccccc1` (stereo not drawn), for which the AC50 result was “inactive”.

Regarding `COc1cc(C)ccc1OCCCOc1ccccc1Br`, the AC50 is 0.501 µM (active). Still for that read-out and setting: in the case of `CCN(CC)CCOC(=O)C1(C2CCCCC2)CCCCC1` it was “inactive”; in that of `CCc1ccc(N/C(SCc2ccccc2C)=C(/C#N)C(=O)NCc2ccco2)cc1`, 2.82 µM (active).

For the molecule `O=C(CN(c1ccccc1)S(=O)(=O)c1ccccc1[N+](=O)[O-])NN=C1CCCCCCC1`, the concentration at half-maximal activity (AC50) is 0.794 µM (active). In the case of `CN(C)CCN(Cc1ccc(Cl)cc1)c1ccccn1`, the concentration at half-maximal activity (AC50) is 6.31 µM (active). Turning to `O=C(Cc1ccccc1)N/N=C\c1ccc(Br)o1`, the concentration at half-maximal activity (AC50) is 10 µM (active). The same measure, in the same setting: in the case of `COc1ccc(/C=N/NC(=O)C2CCN(c3ncc(C(F)(F)F)cc3Cl)CC2)cc1` it was “inactive”; in that of `COc1ccccc1CNc1ccnc(-c2ccc(N(C)C)cc2)n1`, 10 µM (active).

Regarding `CCC(=O)c1ccc2c(c1)N(CCCN(C)C)c1ccccc1S2`, the AC50 entry is “inactive”. For `C=C1C(=O)C=C2CN(C(=O)c3ccccc3)[C@@](Cc3ccc(F)cc3)(C(=O)OC)[C@@H]12`, the AC50 is 5.01 µM (active). The same measure, in the same setting: the entry for `CCOC(OCC)P(=O)(O)CCCNCc1ccc(Cl)c(Cl)c1` is “inactive”; for `c1ccc(-c2ccc(C3=Nn4c(Cn5nnc6ccccc65)nnc4SC3)cc2)cc1` it is 14.1 µM (active).

Turning to `CC(C)=CCC/C(C)=C/CO/N=C1/C[C@@H](O)[C@@H](O)[C@@H]2[C@@H]3C(=O)N(Cc4ccc5c(c4)OCO5)C(=O)[C@H]3CC[C@@H]12`, the activity, negative = inhibition is 17.2% [at 11.4 µM] (inactive).

For the molecule `C#CCCCO/N=C1/C[C@@H](O)[C@@H](O)[C@@H]2[C@@H]3C(=O)N(CCC(=O)OCC)C(=O)[C@H]3CC[C@H]12`, the activity, negative = inhibition was 2.13% [at 11.4 µM] (inactive). Take `COc1ccc(C(O)P(=O)(OC(C)C)OC(C)C)cc1OC` (stereo not drawn): the concentration at half-maximal activity (AC50) is 3.55 µM (active).

For `Cc1nc2cnc(N3CCN(C)CC3)nc2n(Cc2ccc(F)cc2)c1=O`, the AC50 result is “inactive”. The same measure, in the same setting: the figure for `C[C@@H](C(=O)Nc1ccc2ccccc2c1)[C@H]1C[C@]1(C)[C@H](NS(=O)(=O)c1ccc2ccccc2c1)c1ccccc1` is 0.251 µM (active); for `C=CCc1ccccc1OC[C@H](O)CNC(C)C` it is “inactive”. Regarding `CN(C)S(=O)(=O)c1cc([N+](=O)[O-])ccc1N1CCCCCC1`, the AC50 is 5.01 µM (active). Same read-out and setting: in the case of `CCc1ccccc1NC(=O)C1C(c2ccccc2)C1(Cl)Cl` (stereo not drawn) it was 1.78 µM (active); in that of `COc1ccc(OC)c(NC(=O)C(CC(=O)O)NCc2ccco2)c1` (stereo not drawn), “inactive”; in that of `Cc1nc2cncnc2n(C2CC2)c1=O`, 3.98 µM (active).

`CN1CCCC[C@@H]1CCN1CCCCC1`: the activity, negative = inhibition is 26.3% [at 11.4 µM] (inactive). The same measure, in the same setting: in the case of `CC(C)(S)[C@H](N)C(=O)O` it was 4.04% [at 11.4 µM] (inactive).

As for `Cc1cc(C)c(NC(=O)CS(=O)CC(=O)NCCCc2ccccc2)c(C)c1` (stereo not drawn), the AC50 entry is “inactive”. The same measure, in the same setting: the figure for `COC(=O)[C@@H]1C[C@H]1[C@@H](NC(=O)c1cc(C)on1)c1ccccc1` is 15.8 µM (active); for `CN(C)c1ccc(-c2ccc3ncnc(NC4CC4)c3c2)cc1` it is “inactive”; for `O=C(CSCc1ccccc1Cl)NNC(=O)c1ccccc1` it is 5.01 µM (active). As for `O=C1CCc2cc(OCCCCc3nnnn3C3CCCCC3)ccc2N1`, the AC50 entry was “inactive”.

For the molecule `CCCNC(=O)OC[C@@H]1O[C@H](CCO/N=C(\C)CCN2CCCc3nc(C)c(C)cc32)C=C[C@@H]1Oc1ccc(OC)cc1`, the activity, negative = inhibition is -43.5% [at 11.4 µM] (inactive). Take `Cc1cccc(C(=O)N/N=C/c2ccc(OCC(=O)N3CCCCC3)cc2)c1`: the AC50 result is “inactive”. Still for that read-out and setting: the figure for `COC(=O)c1c(NC(C)=O)sc(Cc2ccccc2)c1C` is 4.47 µM (active); for `O=S(=O)(c1ccccc1)N1CCCC1c1nc2ccccc2s1` (stereo not drawn) it is 4.47 µM (active); for `Cc1ccccc1NC(=O)/C(=C/c1ccccc1)c1ccccc1` it is 10 µM (active). The same measure, in the same setting: the entry for `CN1CCc2c(sc3c2c(=O)n(-c2ccccc2)c2nncn32)C1` is “inactive”.

As to `COC(=O)c1cc(C(=O)c2ccc(Cl)cc2Cl)cn1C`, the AC50 was 5.62 µM (active). Still for that read-out and setting: in the case of `Cc1cc(=O)oc(C)c1C(=O)N1CCCCC1` it was 4.47 µM (active); in that of `Cc1ccc(-n2ncc3c(=O)n(CC(=O)NCC4CCCO4)cnc32)cc1` (stereo not drawn), “inactive”; in that of `CCCn1nc2cc(C(=O)NC3CCCc4ccccc43)ccc2c1OCC` (stereo not drawn), 28.2 µM (active). On to `N[C@@H]1CONC1=O`, for which the AC50 result is “inactive”. Same read-out and setting: in the case of `O=C1NC(O)=NC1(c1ccccc1)c1ccccc1` it was “inactive”. Same read-out and setting: the figure for `CCOC(=O)CSC1=C(C#N)C(c2sccc2C)C(C(C)=O)=C(C)N1` (stereo not drawn) is 1.78 µM (active).

Consider `C[C@@H]1NC(=O)C/C=C\[C@@H](C)[C@@H]2C=C[C@H](O)[C@@H](COC(=O)[C@H](C)NC(=O)C/C=C\[C@@H](C)[C@@H]3C=C[C@H](O)[C@@H](COC1=O)O3)O2`, for which the activity, negative = inhibition was -11.5% [at 11.4 µM] (inactive). With `COc1ccc(O)c(/C=N/NC(=O)c2ccc(OCc3cccc(Br)c3)cc2)c1`, the AC50 result was “inactive”.

With `COC(=O)c1nnn(Cc2ccccc2)c1N`, the AC50 result is “inactive”.

Turning to `Clc1ccc(Cl)c(Nc2ccnc(SCc3ccccc3)n2)c1`, the AC50 is 5.01 µM (active). As for `O=C(Nc1ccc2oc(-c3ccccc3F)nc2c1)c1ccc2c(c1)OCCO2`, the AC50 was 3.98 µM (active). For `FC(F)(F)c1ccccc1-c1ccc2ncnc(NCc3cccnc3)c2c1`, the AC50 was 0.00794 µM (active).

Regarding `NCC(=O)Nc1ccccc1`, the activity, negative = inhibition is -29.3% [at 11.4 µM] (inactive). Regarding `CCCN1C[C@H](CSC)C[C@H]2c3cccc4[nH]cc(c34)C[C@@H]21`, the activity, negative = inhibition was -6.92% [at 25.6 µM] (inactive). Take `O=C(Nc1ccccc1Cl)c1ccccc1Cl`: the half-maximal activity concentration (AC50) was 20 µM (active). Still for that read-out and setting: in the case of `Cc1ccc(S(=O)(=O)CC#CCOC(=O)c2ccc([N+](=O)[O-])cc2)cc1` it was 7.94 µM (active); in that of `CO[C@H]1[C@@H](OC(N)=O)[C@H](O)[C@@H](Oc2ccc3c(O)c(NC(=O)c4ccc(O)c(CC=C(C)C)c4)c(=O)oc3c2C)OC1(C)C`, “inactive”. As to `COc1ccc(C2=Nc3cccc4cccc(c34)N2)cc1`, the AC50 entry is “inactive”.

Consider `COc1cccc(-c2nccc(NCc3cnc(C)cn3)n2)c1`, for which the AC50 entry is “inactive”. On the same count and under the same terms, in the case of `COc1ccc(S(=O)(=O)N(CCc2ccccc2)CC(=O)N2CCOCC2)cc1` it was 10 µM (active); in that of `COC(=O)Cn1c(=N)n(CCN2CCCCC2)c2ccccc21`, “inactive”. The same measure, in the same setting: the figure for `Cn1cc(/C=N/n2cnc3scc(-c4ccccc4)c3c2=O)c2ccccc21` is 8.91 µM (active); for `CN1CCN(c2ncc3nc(-c4ccccc4)c(=O)n(CCc4ccccc4)c3n2)CC1` it is “inactive”. On the same count and under the same terms, the entry for `Cc1scc2c1N(C(=O)CN1CCN(C)CC1)c1ccccc1NC2=O` is “inactive and 3.98 µM (active)”.

Turning to `COC(=O)[C@@]1(Cc2ccc(OC)cc2)[C@H]2c3cc(C(=O)N4CCCC4)n(Cc4ccc(Cl)c(C(F)(F)F)c4)c3C[C@H]2CN1C(=O)c1ccccc1`, the AC50 entry was “inactive”.

For the molecule `N/C(=N\OC(=O)Cc1ccc(Cl)cc1)c1cccnc1`, the concentration at half-maximal activity (AC50) was 15.8 µM (active). Still for that read-out and setting: in the case of `COc1cc(OC)c(C(=O)CCCCN2CCC3(CC2)NC(=O)NC3=O)cc1NS(=O)(=O)c1ccc(C(F)(F)F)cc1` it was “inactive”.
